# Source: PubChem
# This is a sample that favours compounds with a hit; in the whole collection about 5.2% have one here.
# Sfp PPTase inh: Sfp phosphopantetheinyl transferase inhibition | Biochemical Sfp PPTase activity, qHTS | Q9F4F7 | Potency, µM, for the others: largest response in the series, negative = inhibition, most hits filed as inhibitors | AID 1490 | 310,000 compounds, 3.5% hits;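 also: the enzyme is Sfp with the accession as filed and its product quenches rhodamine fluorescence; 0% = enzyme reaction without inhibitor and -100% = no enzyme wells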
#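 Fluorescence-quenching assay: 15 nM Sfp-PPTase preincubated 15 min at room temperature with compound, then 5 uM rhodamine-CoA and 12.5 uM BHQ-2-labelled YbbR peptide added. Fluorescence (ex 525/em 598 nm) read at start and after 30 min; difference gives rate.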
# IDH1 R132H inh: human IDH1 R132H inhibition | IDH1-R132H enzyme, NADPH consumption, diaphorase/resazurin fluorescence | Potency, µM (top dose mostly 76.6 µM), inactives show at the top dose activity change, negative = inhibition, usual class: inhibitors | 390,000 compounds, 0.093% hits | AID 602179; also: nearly all actives have a fitted effect of over 65% in size
# Target sequence (O75874 whole entry R132H, stated change not applied): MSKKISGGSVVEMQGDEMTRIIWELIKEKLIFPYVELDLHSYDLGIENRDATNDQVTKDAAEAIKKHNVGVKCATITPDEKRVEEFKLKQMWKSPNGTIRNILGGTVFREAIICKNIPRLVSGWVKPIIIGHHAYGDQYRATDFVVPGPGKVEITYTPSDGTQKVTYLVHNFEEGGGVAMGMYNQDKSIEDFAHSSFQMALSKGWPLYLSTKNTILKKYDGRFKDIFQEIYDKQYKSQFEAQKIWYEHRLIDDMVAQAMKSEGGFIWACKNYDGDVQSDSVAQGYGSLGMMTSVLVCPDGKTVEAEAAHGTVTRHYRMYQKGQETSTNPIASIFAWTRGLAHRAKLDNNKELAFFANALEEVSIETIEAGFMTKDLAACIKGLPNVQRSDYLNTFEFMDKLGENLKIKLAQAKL
#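 IDH1-R132H (0.5 ug/mL dispensed) in pH 7.5 Tris buffer was preincubated 30 min with compound, then given a substrate mix of 0.016 mM NADPH and 2 mM alpha-KG for 80 min at room temperature; remaining NADPH was read by diaphorase/resazurin fluorescence.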
# PLK1 PBD block: blocks phosphopeptide binding to human PLK1 polo-box domain; P53350; AID 720504; Plk1 PBD binding of FITC phosphopeptide, fluorescence polarization; Potency, µM, for inactives: max response, negative = inhibition, hits mostly inhibitors; 360,000 compounds, 2.8% hits; also: series mostly up to about 57 µM; nearly all actives have a fitted effect of over 65% in size
# VDR inhibitor: vitamin D3 receptor (human) inhibition; 400,000 compounds, 0.93% hits; VDR-SRC2-3 peptide fluorescence polarization, 2 h; AID 504847; P11473; Potency, µM, inactives show max response, negative = inhibition, hits mostly inhibitors
#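 Fluorescence polarization assay of small-molecule disruption of VDR binding to coregulator peptide SRC2-3. Compounds and controls pin-transferred, then read after 2 h incubation at ambient room temperature.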
# TrxR1 substrate: is turned over as a substrate by rat TrxR1 | 390,000 compounds, 0.01% hits | O89049 | purified TrxR1 substrate turnover, NADPH consumption readout | Potency, µM (series often up to 114 µM), inactives show at the top dose activity change, negative = substrate turnover; also: nearly all actives have a fitted effect of over 50% in size
#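 Rat TrxR1, dispensed at 90 nM, was prereduced with 400 uM NADPH (final) for 5 min at ~22 deg C, then incubated with compound 15 min before 400 uM selenite. A first-read NADPH fluorescence drop versus no-compound background flagged substrates.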
# rTrxR1 inhibitor: rat TrxR1 inhibition; O89049; recombinant rTrxR1, NADPH fluorescence consumption, selenite substrate; Potency, µM (titrated, usually from 114 µM), for the others: top-dose activity change, negative = inhibition, hits mostly inhibitors; 390,000 compounds, 1% hits; AID 588453; also: nearly all actives have a fitted effect of over 65% in size
#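 Rat TrxR1 (90 nM in the dispensed reagent) was pre-reduced with 400 uM NADPH for 5 min at room temperature, then incubated with compound for 15 min. After 400 uM selenite was added, NADPH fluorescence (Ex 340/Em 450 nm) was followed for 8 min.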
# Active calls of the source: *; ? = inconclusive; · = not tested or not shown; [ ] = remark or other dose. Calls follow the shape of the dose curve; as a rule, active = well fitted curve in the direction sought with a large enough effect; inconclusive = small, poorly fitted or top-dose-only effect, or another doubt; inactive = no such curve, though single readings can be large; an effect the other way counts as inactive or inconclusive. Unless noted, % is scaled to controls: 0 for no effect and ±100 for the full control effect; potency is read from the fitted curve at half-maximal effect.
SMILES,Sfp PPTase inh,IDH1 R132H inh,PLK1 PBD block,VDR inhibitor,TrxR1 substrate,rTrxR1 inhibitor
COc1cc(OC)cc(-c2ncc3ccccn23)c1,-11.1%,9.4%,-7.5%,2.7%,47.2%,-1.7%
Cc1ccc(C2=Nc3ccccc3N(C(=O)c3ccccc3)C(C)C2)cc1 (stereo not drawn),-2.9%,1.0%,29.9µM*,-1.5%,-7.5%,-3.4%
O=C(O)c1ccc(NC(=O)c2ccccc2NC(=O)c2cccc(Br)c2)cc1,15.5%,2.6%,21.2µM*,?,-12.9%,15.9%[57.1 µM]
O=C(COc1ccccc1C(=O)O)Nc1cccc2ccccc12,·,-9.5%,-8.5%,6.4%,-0.1%,6.4%
Clc1ccccc1Cn1nnc2c(N3CCCC3)ncnc21,4.9%,2.2%,-1.6%,-6.2%,6.0%[57.1 µM],1.7%[57.1 µM]
COc1ccccc1CC(=O)Nc1ccc(Cl)cc1C(=O)O,7.5%,28.1%,-9.7%,7.6%,13.8%[57.1 µM],25.0%[57.1 µM]
Nc1ccc(S(=O)(=O)N2CCCC2C(=O)O)cc1 (stereo not drawn),79.4µM*,-8.4%,-1.6%,-27.0%,-5.2%,7.4%
COc1ccc(CCNC(=O)Cn2c(=O)c3cccn3c3ccccc32)cc1OC,·,16.0%,·,7.7%,1.3%,9.8%
Clc1cccc(N/N=C/c2ccncc2)c1,-1.7%,0.1%,-14.0%,7.6%,-9.1%,-3.8%
COc1ccc(C(=O)Oc2c(Sc3ccccc3)c(C)nn2-c2ccccc2)cc1OC,·,14.3%,·,-28.5%,-1.4%,21.6%
CCC1=C(c2ccc(C)cc2)S(=O)(=O)N=C1N1CCC(C(=O)Nc2ccccc2C(=O)OC)CC1,·,·,·,-3.1%,-4.3%[57.1 µM],5.2%[57.1 µM]
O=C(/C=C/c1ccc2c(c1)OCCO2)c1ccccc1,-19.5%,-6.0%,-14.7%,50.1µM*,-13.9%,?
O=C1NN(c2ccccc2)C(=O)/C1=C\c1ccccc1,-25.1%,-3.8%,8.44µM*,?,-4.7%,28.2µM*
C=C1C=C(C)n2ncc(C(=O)Nc3ccc(F)cc3F)c2N1,·,·,·,·,8.4%,10.9%
COc1ccccc1CNc1ccnc(-c2ccccc2OC)n1,79.4µM*,·,·,?,·,·
Cc1cc(OC(C)C(=O)NCc2ccccn2)c2c(C)cc(=O)oc2c1 (stereo not drawn),16.2%,6.2%,26.7µM*,-16.2%,50.5%[57.1 µM],32.3%[57.1 µM]
COC(=O)C(C)Sc1nc2c([nH]c3ccccc32)c(=O)n1C (stereo not drawn),50.1µM*,-4.0%,-17.9%,2.6%,-2.8%,4.4%
O=C(COC(=O)CSc1ccc([N+](=O)[O-])cc1)NCCc1ccccc1,·,3.4%,?,-19.4%,-2.7%,0.7%
COc1ccc(NC(=O)c2sc3nc(N4CCCC4)c4c(c3c2N)CC(C)(C)OC4)cc1,10µM*,-2.9%,-9.5%,3.6%,4.8%,23.5%
C=C(C)CNC(=S)Nc1sc2c(c1C(=O)OCC)CC(C)(C)OC2,39.8µM*,5.8%,18.9µM*,?,-12.1%,0.4%[57.1 µM]
O=C(c1cnc(N2CCOCC2)c2ccccc12)N1CCN(c2ccccc2F)CC1,·,12.7%,·,-8.5%,-1.5%[57.1 µM],4.8%[57.1 µM]
O=C(/C=C/c1ccc(Cl)c(Cl)c1)NC1=NCCS1,18.6%,5.2%,21.2µM*,-22.1%,3.1%[57.1 µM],20.6%[57.1 µM]
COc1ccccc1CNc1ccnc(-c2ccc3c(c2)OCO3)n1,50.1µM*,·,·,?,·,·
CCN(CC)c1cccc(OC2=NS(=O)(=O)c3ccccc32)c1,-4.0%,4.3%,3.36µM*,-4.4%,-5.4%,-0.1%
CCOC(=O)c1cnc2c(OC)cccc2c1NCc1cccnc1,18.7%,17.5%,-2.1%,26.2%,2.7%,-2.2%
COC(=O)[C@]12CCCCC=C1N(Cc1ccccc1)C(=O)[C@H](CC(=O)NCc1cccs1)C2,·,·,-13.2%,·,·,·
Cc1ccc(CN(C)C(=O)COC(=O)CSc2ccc([N+](=O)[O-])cc2)cc1,·,4.5%,13.4µM*,?,-6.9%,-10.2%
CCOC(=O)C(C)/C(C)=N\Nc1ccc([N+](=O)[O-])cc1[N+](=O)[O-] (stereo not drawn),-19.5%,8.9%,-5.8%,-13.8%,-6.5%,-15.7%
